Results taken from PubChem BioAssay.
Values joined by “and” are separate entries in the source; they are usually repeats but may differ in a detail not shown here. Equal entries are not always repeated. Inconclusive results are not listed. Where a structure was tested more than once in an assay, its records may differ in their call. Active and inactive are the calls of the source.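 How the source made its calls, unless noted: active means compounds whose cell count with miR-34 switched on is under 0.7 times the count with it off; inactive means the rest.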

What was measured:
[1] = viability loss with induced miR-34 in A549 – imaging, A549 dox-inducible miR-34, nuclei and caspase counts, primary screen (AID 1347080); conditions: A549 miR-34 inducible, Hoechst nuclei count, 48 h
[2] = blockers of cellular phospholipid synthesis – cell-based, LOPAC library, screen 4, primary screen (AID 1347384; call rule not given here); conditions: animal cells, phospholipid biosynthesis inhibition screen; at 10 µM
[3] = MELAS cybrid and Rieske KO viability enhancers – cell-based, MELAS cybrids, Rieske KO mouse fibroblasts, CellTiter-Glo, primary screen (AID 1508586;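 active means mean z-score across replicates of 1.96 or higher in either the MELAS or the Rieske mutant cell line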;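 further: z relative to plate mean and SD of compound and empty wells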); conditions: low glucose
[4] = molecular target: NAD(+) hydrolase SARM1 (Homo sapiens) (UniProt Q6SZW1); assay: blocking NAD cleavage by SARM1 SAM-TIR – cell lysate, NAD-Glo luminescence (AID 1508614;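 active means compound whose remaining NAD level is above about 45 nM, limit read from the data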); conditions: SAM-TIR HEK293T lysate NADase, at 1 µM, stronger effect = higher value
Chain of NAD(+) hydrolase SARM1 (Homo sapiens) (Q6SZW1 whole entry, looked up, the tested form may be a part): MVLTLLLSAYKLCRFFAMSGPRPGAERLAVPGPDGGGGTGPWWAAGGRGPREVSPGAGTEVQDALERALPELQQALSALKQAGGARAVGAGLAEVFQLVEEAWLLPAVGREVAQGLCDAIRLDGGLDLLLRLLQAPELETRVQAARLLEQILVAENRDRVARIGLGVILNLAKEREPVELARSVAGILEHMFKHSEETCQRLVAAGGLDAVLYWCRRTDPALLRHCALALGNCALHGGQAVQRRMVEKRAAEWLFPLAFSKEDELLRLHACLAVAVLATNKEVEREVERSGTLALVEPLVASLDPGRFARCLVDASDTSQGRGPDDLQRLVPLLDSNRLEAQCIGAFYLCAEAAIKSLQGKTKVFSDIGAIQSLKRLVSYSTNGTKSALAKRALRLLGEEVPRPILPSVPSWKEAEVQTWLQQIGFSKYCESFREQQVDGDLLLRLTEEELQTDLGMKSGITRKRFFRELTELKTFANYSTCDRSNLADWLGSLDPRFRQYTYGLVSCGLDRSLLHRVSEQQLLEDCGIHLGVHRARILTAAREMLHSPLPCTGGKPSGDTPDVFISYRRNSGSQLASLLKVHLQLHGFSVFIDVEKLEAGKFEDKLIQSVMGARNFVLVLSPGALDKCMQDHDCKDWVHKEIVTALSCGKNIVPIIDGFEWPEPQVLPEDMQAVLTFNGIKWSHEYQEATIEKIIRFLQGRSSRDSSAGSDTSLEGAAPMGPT

[5] = molecular target: Mitogen-activated protein kinase 7 (Homo sapiens) (UniProt Q13164); assay: Gal4-ERK5 driven luciferase induction – cell-based, HTS, primary screen (AID 1508626;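 active means luciferase signal above three times the same-plate solvent-only control wells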;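 further: luciferase driven by Gal4-ERK5 fusion binding five Gal4 sites before minimal TATA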); conditions: HeLa Gal4-ERK5 transactivation, 18 h, at 5 µM, stronger effect = higher value
Chain of Mitogen-activated protein kinase 7 (Homo sapiens) (Q13164 whole entry, looked up, the tested form may be a part): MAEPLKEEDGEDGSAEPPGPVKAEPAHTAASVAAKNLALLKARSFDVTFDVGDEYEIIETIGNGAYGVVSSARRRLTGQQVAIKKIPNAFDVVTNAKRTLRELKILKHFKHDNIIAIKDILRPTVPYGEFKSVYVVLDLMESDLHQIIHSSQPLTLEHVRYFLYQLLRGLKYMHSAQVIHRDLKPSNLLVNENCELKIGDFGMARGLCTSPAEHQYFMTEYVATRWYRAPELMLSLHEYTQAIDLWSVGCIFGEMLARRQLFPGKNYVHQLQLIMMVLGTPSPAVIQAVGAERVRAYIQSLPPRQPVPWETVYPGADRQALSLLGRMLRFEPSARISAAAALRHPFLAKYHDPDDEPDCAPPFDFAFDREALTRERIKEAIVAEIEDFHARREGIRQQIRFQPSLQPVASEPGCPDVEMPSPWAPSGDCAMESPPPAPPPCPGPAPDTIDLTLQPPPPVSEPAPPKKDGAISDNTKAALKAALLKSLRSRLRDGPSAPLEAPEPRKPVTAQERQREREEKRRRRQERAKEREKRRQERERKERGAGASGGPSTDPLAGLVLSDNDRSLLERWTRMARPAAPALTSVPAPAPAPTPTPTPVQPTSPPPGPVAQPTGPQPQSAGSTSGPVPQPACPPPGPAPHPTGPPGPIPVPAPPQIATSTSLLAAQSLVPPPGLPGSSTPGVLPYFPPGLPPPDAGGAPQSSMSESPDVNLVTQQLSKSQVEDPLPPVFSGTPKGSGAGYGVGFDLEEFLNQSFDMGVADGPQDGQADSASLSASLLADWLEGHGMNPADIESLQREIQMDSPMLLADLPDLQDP

[6] = galactose survival enhancers in mitochondrial complex I cybrids – cell-based, galactose medium, ATP luminescence, primary screen (AID 1645843;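 active means z-score of at least 1.8 in each of two replicates, scored against plate mean and spread of sample wells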;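 further: positive z means more ATP and so rescue of galactose-driven cybrid death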); conditions: complex I mutant cybrid cells, 72 h, stronger effect = higher value
[7] = growth inhibition of DIPG cells – cell-based, MIPE5.0 library, qHTS (AID 1347068; cut-off not given, nearly all actives have IC50 up to about 30 µM); conditions: SU-DIPG-XXV viability
[8] = chitosan synthesis blockers in C. neoformans – flow cytometry, Cibacron Brilliant Red staining (AID 1347148; call rule not given here;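 further: compound exposure lasted three days at 37 degrees C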); conditions: Cryptococcus neoformans chitosan, stronger effect = lower value; at 10 µM unless noted
[9] = JHH-DIPG-1 glioma cell viability, MIPE5.0 library, CellTiter-Glo luminescence, qHTS (AID 1347067; cut-off not given, nearly all actives have AC50 up to about 26 µM;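 further: cells exposed to compound for 48 hours before readout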); conditions: JHH-DIPG-1 glioma viability, CellTiter-Glo ATP luminescence
[10] = growth inhibition of DIPG cells – cell-based, MIPE4.0 library, CellTiter-Glo luminescence, qHTS (AID 1347066; cut-off not given, nearly all actives have AC50 up to about 30 µM;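 further: cells exposed to compound for 48 hours before readout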); conditions: SU-DIPG-VI viability, CellTiter-Glo ATP luminescence
[11] = stronger effect = lower value, cell number ratio, induced over uninduced
[12] = measured here: relative caspase fold change +Dox/-Dox
[13] = measured here: total cells with miR-34 induction, stronger effect = lower value
[14] = measured here: total cells without miR-34 induction
[15] = MELAS cybrid survival, CellTiter-Glo 48 h, stronger effect = higher value
[16] = Rieske KO mouse fibroblast survival, CellTiter-Glo 72 h

SMILES | fold change [1, 11] | fold change [1, 12] | cell count [1, 13] | cell count [1, 14] | outcome [2] | z-score [3, 15] | z-score [3, 16] | remaining NAD [4] | luciferase signal [5] | z-score [6] | outcome [7] | fold fluorescence [8] | outcome [9] | outcome [10]
CN(C)CCCN1c2ccccc2Sc2ccc(C(F)(F)F)cc21 | 1.11 (inactive) and 0.899 (inactive) and 0.891 (inactive) | 0.594 and 1.31 and 3.14 | 1420 and 7820 and 9630 | 1280 and 8700 and 10800 | inactive | -0.173 (inactive) | 0.266 | 10 nM (inactive) | 64 AU (inactive) | -1.38 (inactive) | – | – | – | –
COc1ccc(CC2c3cc(OC)c(OC)cc3CC[N+]2(C)CCC(=O)OCCCCCOC(=O)CC[N+]2(C)CCc3cc(OC)c(OC)cc3C2Cc2ccc(OC)c(OC)c2)cc1OC (stereo unspecified) | – | – | – | – | – | -0.594 (inactive) and -1.25 (inactive) and -0.066 (inactive) | -0.336 and -0.215 and -0.301 | 10 nM (inactive) | – | -0.89 (inactive) and 0.01 (inactive) | inactive | – | – | –
CO[C@@]1(NC(=O)CSCC#N)C(=O)N2C(C(=O)O)=C(CSc3nnnn3C)CS[C@@H]21 | 1.01 (inactive) and 0.961 (inactive) | 1.5 and 1.13 | 11000 and 9300 | 10900 and 9680 | inactive | -0.493 (inactive) | -0.322 | 10 nM (inactive) | 108 AU (inactive) | 0.77 (inactive) | – | – | – | –
Nc1ccc(S(=O)(=O)Nc2ccnn2-c2ccccc2)cc1 | 0.969 (inactive) and 0.9 (inactive) | 1.76 and 1.07 | 10100 and 7980 | 10500 and 8860 | inactive | -0.791 (inactive) | -0.133 | 10 nM (inactive) | 96 AU (inactive) | 0.735 (inactive) | – | – | – | –
CS(=O)(=O)Nc1ccc([N+](=O)[O-])cc1Oc1ccccc1 | – | – | – | – | inactive | -0.305 (inactive) and 0.634 (inactive) and -0.303 (inactive) | 1.18 and 0.441 and -0.993 | 10 nM (inactive) | 60 AU (inactive) | 1.54 (inactive) and 2.81 (active) and 0.735 (inactive) | inactive | 4.45 [at 162.2 µM] (inactive) | – | –
O=C(O)CN1C(=O)c2cccc3cccc(c23)C1=O | 0.898 (inactive) and 0.959 (inactive) and 0.946 (inactive) | 1.04 and 0.818 and 2.08 | 5450 and 8540 and 11100 | 6060 and 8900 and 11700 | – | – | – | 13 nM (inactive) | 44 AU (inactive) | 0.415 (inactive) | – | 3.97 [at 195.9 µM] (inactive) | – | –
COc1cc(C(=O)NS(=O)(=O)c2ccccc2C)ccc1Cc1cn(C)c2ccc(NC(=O)OC3CCCC3)cc12 | – | – | – | – | – | -0.216 (inactive) and 0.374 (inactive) and -0.157 (inactive) | 0.567 and -0.073 and 0.0854 | – | – | 1.64 (inactive) and 1.23 (inactive) | inactive | – | inactive | –
CC(C)NNC(=O)c1ccncc1 | 1.01 (inactive) and 0.987 (inactive) and 0.902 (inactive) | 0.707 and 0.895 and 1.13 | 10400 and 9260 and 10200 | 10300 and 9380 and 11300 | inactive | -0.146 (inactive) and 0.243 (inactive) | -0.0689 and -0.0455 | 10 nM (inactive) | 60 AU (inactive) | 0.54 (inactive) and 0.67 (inactive) | – | – | – | –
Cc1nccn1CC1CCc2c(c3ccccc3n2C)C1=O (stereo unspecified) | – | – | – | – | – | -0.478 (inactive) and 0.555 (inactive) and 0.267 (inactive) | 0.23 and 0.514 and 0.91 | 10 nM (inactive) | – | 0.415 (inactive) and 0.495 (inactive) and 0.69 (inactive) | – | – | – | inactive
Cc1ncc([N+](=O)[O-])n1CCO | – | – | – | – | – | -0.252 (inactive) and -0.693 (inactive) and 0.0516 (inactive) | 0.34 and -0.0287 and -0.879 | 10 nM (inactive) | 56 AU (inactive) | 1.04 (inactive) and 0.355 (inactive) | – | – | – | inactive
C=CCc1ccccc1OCC(O)CNC(C)C (stereo unspecified) | 0.963 (inactive) and 0.998 (inactive) and 0.909 (inactive) | 1.1 and 1.18 and 0.556 | 10100 and 7510 and 7890 | 10500 and 7520 and 8680 | inactive | -0.407 (inactive) and -0.689 (inactive) | -0.409 and 0.651 | 10 nM (inactive) | 60 AU (inactive) | -0.345 (inactive) and 0.39 (inactive) | – | – | – | –
O=C(O)[C@@H]1[C@H]2C[C@H]3c4[nH]c5ccccc5c4CCN3C[C@@H]2CC[C@@H]1O | 0.933 (inactive) | 1.33 | 7540 | 8080 | – | – | – | – | – | – | – | – | – | –
CN(C)CCOC(=O)COc1ccc(Cl)cc1 | 1.05 (inactive) and 0.847 (inactive) and 0.935 (inactive) | 2.3 and 1.11 and 0.787 | 9260 and 9320 and 8720 | 8800 and 11000 and 9330 | inactive | -0.229 (inactive) and 0.0507 (inactive) | -0.156 and 1.13 | 10 nM (inactive) | 64 AU (inactive) | 1.14 (inactive) | – | – | – | –
C[C@]12C=CC(=O)C=C1CC[C@H]1[C@@H]3C[C@@H](O)[C@](O)(C(=O)CO)[C@@]3(C)C[C@H](O)[C@@]12F | 0.938 (inactive) and 0.869 (inactive) and 0.939 (inactive) | 0.943 and 0.955 and 1.2 | 7680 and 5920 and 7610 | 8190 and 6810 and 8100 | inactive | 0.162 (inactive) and 0.389 (inactive) | 0.159 and 0.935 | 10 nM (inactive) | 36 AU (inactive) | 2.37 (active) and 0.76 (inactive) | – | – | – | –
CC(CN(C)C)CN1c2ccccc2CCc2ccccc21 (stereo unspecified) | 1.11 (inactive) and 0.82 (inactive) and 0.914 (inactive) | 1.28 and 1.05 and 3.48 | 8450 and 7420 and 11100 | 7640 and 9050 and 12100 | inactive | -0.24 (inactive) | -0.99 | 10 nM (inactive) | 64 AU (inactive) | -1.16 (inactive) | – | – | – | –
C=CC(N)CCC(=O)O (stereo unspecified) | 0.942 (inactive) and 0.866 (inactive) and 0.941 (inactive) | 1.9 and 1.11 and 2.08 | 9530 and 8830 and 11000 | 10100 and 10200 and 11700 | inactive | -0.0921 (inactive) | 0.0881 | 10 nM (inactive) | 92 AU (inactive) | 0.155 (inactive) | – | – | – | –
